# Reference: PubChem BioAssay
# Where “and” joins values, the source holds several entries; their conditions need not be identical. Identical values can stand only once. Calls of active or inactive are those of the source. Rule as the data show it, unless noted: active = nuclear beta-catenin stimulation mostly above about 4.2% (no sharp cut-off); inactive = mostly below about 10%.
# How the values were obtained:
# [1] = Wnt pathway potentiators raising nuclear beta-catenin – imaging, WNT3A-conditioned medium, mouse C2C12, NPC library, primary screen (AID 1117326); settings: stronger effect = higher value
# [2] = stimulators of insulin release from INS-1E, primary screen, cell-based, 5 mM glucose, NPC library (AID 1117329;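 active = compound raises insulin release from rat beta cells at 5 mM glucose, no numeric limit stated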); settings: rat INS-1E insulin secretion, at 10 µM, stronger effect = higher value
# [3] = GLP1 release stimulators, primary, NCI-H716, NPC library (AID 1117341;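 active = compound raises GLP1 secretion from the human gut endocrine cells, with no numeric limit stated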); settings: NCI-H716 cells, at 10 µM, stronger effect = higher value
# [4] = growth inhibition of GSK3B-pretreated HCT116 cells – cell-based, CellTiter-Glo, 0.2 to 20 µM (AID 1117336;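 active = compounds lowering colon cancer cell viability after pretreatment blocking the GSK3B kinase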); settings: HCT116 viability after GSK3B inhibitor, at 20 µM, stronger effect = higher value
# [5] = inhibition of endothelial tube formation, primary screen, imaging, VEGF stimulated, CD31 staining, tube area, NPC library (AID 1117340;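 active = compound that reduces growth-factor-driven endothelial tube area in a mixed cell culture, no cutoff stated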); settings: VEGF-stimulated ADSC/ECFC co-culture, at 10 µM, stronger effect = higher value
# [6] = HCT116 colon cancer cell growth inhibition, primary screen, CellTiter-Glo luminescence, NPC library (AID 1117342;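 active = compounds that lower survival of HCT116 colon cancer cells in the luminescence readout, no numeric limit stated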); settings: at 20 µM (top of the series)
# [7] = reduced SW480 viability measured with CellTiter-Glo, NPC library, primary (AID 1117343;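 active = compounds that lower viability of the colon cancer cells in the luminescence readout, with no numeric limit stated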); settings: CellTiter-Glo luminescence; at 20 µM (top of the series) unless noted
# [8] = NPC library primary testing for decreased DLD-1 cell viability via CellTiter-Glo (AID 1117346;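 active = compounds that lower survival of DLD-1 colon cancer cells in the luminescence readout, no cutoff given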); settings: DLD-1 viability, CellTiter-Glo luminescence; at 20 µM (top of the series)
# [9] = target: NAD(+) hydrolase SARM1 (Homo sapiens) (UniProt Q6SZW1); test: blocking NAD cleavage by SARM1 SAM-TIR – cell lysate, NAD-Glo luminescence (AID 1508614;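 active = compound whose remaining NAD level is above about 45 nM, limit read from the data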;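 also: higher remaining NAD means stronger inhibition of SARM1 NADase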); settings: SAM-TIR HEK293T lysate NADase, at 1 µM, stronger effect = higher value
# [10] = target: Mitogen-activated protein kinase 7 (Homo sapiens) (UniProt Q13164); test: Gal4-ERK5 driven luciferase induction – cell-based, HTS, primary screen (AID 1508626;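 active = luciferase signal above three times the same-plate solvent-only control wells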;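 also: luciferase driven by Gal4-ERK5 fusion binding five Gal4 sites before minimal TATA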); settings: HeLa Gal4-ERK5 transactivation, 18 h, at 5 µM, stronger effect = higher value
# [11] = MELAS cybrid and Rieske KO viability enhancers – cell-based, MELAS cybrids, Rieske KO mouse fibroblasts, CellTiter-Glo, primary screen (AID 1508586;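 active = mean z-score across replicates of 1.96 or higher in either the MELAS or the Rieske mutant cell line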;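 also: z relative to plate mean and SD of compound and empty wells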); settings: low glucose
# [12] = P. berghei load reduction in hepatocytes – cell-based, HepG2, luciferase luminescence, HepG2 viability, primary screen (AID 624349; in the data active = parasite load remaining mostly below about 12%, no sharp cut-off; inactive = mostly above about 10%;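 also: 100% = mean of DMSO negative control wells on the same plate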); settings: P. berghei liver stage in HepG2, luciferase luminescence, concentration not given here; parasite load remaining: stronger effect = lower value; viability: measured here: HepG2 viability without parasites
# [13] = viability loss with induced miR-34 in A549 – imaging, A549 dox-inducible miR-34, nuclei and caspase counts, primary screen (AID 1347080;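 active = compounds whose cell count with miR-34 switched on is under 0.7 times the count with it off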); settings: A549 miR-34 inducible, Hoechst nuclei count, 48 h
# [14] = EMT-state selective cytotoxicity in co-culture – imaging, PC-3E GFP, TEM4-18 mCherry, primary screen (AID 1345086;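 active = compounds killing one labelled cell type while sparing the other, by normalised counts and ratio limits, not self-fluorescent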;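 also: cells exposed to compound for 72 h before imaging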;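 as to red/green cell ratio (normalised): normalised mesenchymal count divided by normalised epithelial count so high means epithelial killing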); settings: PC-3E GFP / TEM4-18 mCherry co-culture, imaging cell counts, at 1 µM
# [15] = MELAS cybrid survival, CellTiter-Glo 48 h, stronger effect = higher value
# [16] = Rieske KO mouse fibroblast survival, CellTiter-Glo 72 h
# [17] = stronger effect = lower value, cell number ratio, induced over uninduced
# [18] = measured here: relative caspase fold change +Dox/-Dox
# [19] = measured here: total cells with miR-34 induction, stronger effect = lower value
# [20] = measured here: total cells without miR-34 induction
# Chain of NAD(+) hydrolase SARM1 (Homo sapiens) (Q6SZW1 whole entry, looked up, the tested form may be a part): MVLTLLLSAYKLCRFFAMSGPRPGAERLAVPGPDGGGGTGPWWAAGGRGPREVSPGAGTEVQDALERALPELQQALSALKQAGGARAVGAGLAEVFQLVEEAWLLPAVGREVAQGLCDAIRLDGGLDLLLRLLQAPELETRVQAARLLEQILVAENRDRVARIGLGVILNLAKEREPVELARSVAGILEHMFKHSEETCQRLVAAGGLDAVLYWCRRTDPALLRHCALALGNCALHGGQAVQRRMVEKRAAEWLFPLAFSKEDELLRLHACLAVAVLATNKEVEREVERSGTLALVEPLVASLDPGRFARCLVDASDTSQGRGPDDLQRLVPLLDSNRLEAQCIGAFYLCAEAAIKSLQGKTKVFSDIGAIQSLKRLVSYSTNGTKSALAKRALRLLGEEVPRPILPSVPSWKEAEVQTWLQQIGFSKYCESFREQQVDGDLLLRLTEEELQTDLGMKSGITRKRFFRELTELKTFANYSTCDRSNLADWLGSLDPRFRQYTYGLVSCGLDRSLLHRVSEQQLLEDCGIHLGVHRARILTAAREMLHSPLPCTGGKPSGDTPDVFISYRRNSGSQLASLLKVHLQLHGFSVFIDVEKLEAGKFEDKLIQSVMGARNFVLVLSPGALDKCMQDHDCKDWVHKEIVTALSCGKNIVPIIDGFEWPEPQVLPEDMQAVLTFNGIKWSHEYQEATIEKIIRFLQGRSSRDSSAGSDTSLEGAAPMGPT
# Chain of Mitogen-activated protein kinase 7 (Homo sapiens) (Q13164 whole entry, looked up, the tested form may be a part): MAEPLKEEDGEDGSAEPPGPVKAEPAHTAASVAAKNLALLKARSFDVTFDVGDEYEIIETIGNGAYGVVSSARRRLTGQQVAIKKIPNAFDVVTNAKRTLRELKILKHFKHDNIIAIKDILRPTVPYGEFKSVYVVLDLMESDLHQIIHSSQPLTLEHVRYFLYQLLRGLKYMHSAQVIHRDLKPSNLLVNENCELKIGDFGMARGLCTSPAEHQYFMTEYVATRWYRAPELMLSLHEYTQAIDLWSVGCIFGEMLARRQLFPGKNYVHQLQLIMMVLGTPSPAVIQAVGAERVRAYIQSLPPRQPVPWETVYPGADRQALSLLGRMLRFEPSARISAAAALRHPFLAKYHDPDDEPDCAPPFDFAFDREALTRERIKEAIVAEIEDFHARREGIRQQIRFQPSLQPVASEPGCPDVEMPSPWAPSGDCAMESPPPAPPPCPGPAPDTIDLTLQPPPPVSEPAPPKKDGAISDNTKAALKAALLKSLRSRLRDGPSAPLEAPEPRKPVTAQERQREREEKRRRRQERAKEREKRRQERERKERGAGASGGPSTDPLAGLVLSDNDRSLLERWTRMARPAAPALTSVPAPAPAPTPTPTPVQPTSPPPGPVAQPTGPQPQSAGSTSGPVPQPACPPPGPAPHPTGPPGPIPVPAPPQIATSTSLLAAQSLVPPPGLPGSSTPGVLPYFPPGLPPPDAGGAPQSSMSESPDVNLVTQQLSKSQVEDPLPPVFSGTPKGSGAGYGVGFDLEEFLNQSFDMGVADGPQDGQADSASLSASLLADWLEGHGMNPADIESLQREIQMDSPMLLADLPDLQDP
smiles,measurement,setting,value
CCCCCCCC(=O)OCC(COC(=O)CCCCCCC)OC(=O)CCCCCCC,nuclear beta-catenin stimulation,[1]; at 10 µM,-0.5% (inactive)
same,nuclear beta-catenin stimulation,"[1]; stimulation, at 2 µM",-1.9%
same,insulin secretion stimulation,[2],0.2% (inactive)
same,GLP1 secretion stimulation,[3],-5.4% (inactive)
Cc1c(N)cccc1C(F)(F)F,nuclear beta-catenin stimulation,[1]; at 10 µM,0.9% (inactive)
same,nuclear beta-catenin stimulation,"[1]; stimulation, at 2 µM",5.4%
same,viability decrease,[4],2.8% (inactive)
same,tube area decrease,[5],5.6% (inactive)
same,inhibition of viability,[6],11.2% (inactive)
same,viability decrease (inhibition),[7],1.3% (inactive)
same,viability decrease (inhibition),[8],6.9% (inactive)
Cn1cc(S(C)=O)c(=O)c2ccc(F)cc21 (stereo not drawn),nuclear beta-catenin stimulation,[1]; at 10 µM,0.3% (inactive)
same,nuclear beta-catenin stimulation,"[1]; stimulation, at 2 µM",10.4%
same,viability decrease,[4],-6.9% (inactive)
same,tube area decrease,[5],1.1% (inactive)
same,inhibition of viability,[6],4.2% (inactive)
same,viability decrease (inhibition),[7],-1.3% (inactive)
same,viability decrease (inhibition),[8],-1.8% (inactive)
CN1CCN(c2cc3c(nn2)Oc2ccccc2N3C)CC1,nuclear beta-catenin stimulation,[1]; at 10 µM,0.9% (inactive)
same,nuclear beta-catenin stimulation,"[1]; stimulation, at 2 µM",0.3%
same,insulin secretion stimulation,[2],-1.15% (inactive)
same,GLP1 secretion stimulation,[3],5.9% (inactive)
CC(C)(CO)[C@@H](O)C(=O)NCCC(=O)NCCSSCCNC(=O)CCNC(=O)[C@H](O)C(C)(C)CO,nuclear beta-catenin stimulation,[1]; at 10 µM,0% (inactive)
same,nuclear beta-catenin stimulation,"[1]; stimulation, at 2 µM",-1.3%
same,insulin secretion stimulation,[2],0.15% (inactive)
same,GLP1 secretion stimulation,[3],2% (inactive)
same,remaining NAD,[9],10 nM (inactive)
same,luciferase signal,[10],160 AU (active)
C[C@H](O)CN(C)C,nuclear beta-catenin stimulation,[1]; at 10 µM,-0.1% (inactive)
same,nuclear beta-catenin stimulation,"[1]; stimulation, at 2 µM",1.5%
same,insulin secretion stimulation,[2],0.35% (inactive)
same,GLP1 secretion stimulation,[3],-2.5% (inactive)
Cc1cc(OI)c(C(C)C)cc1-c1cc(C(C)C)c(OI)cc1C,nuclear beta-catenin stimulation,[1]; at 10 µM,0% (inactive)
same,nuclear beta-catenin stimulation,"[1]; stimulation, at 2 µM",5.1%
same,viability decrease,[4],13.9% (inactive)
same,tube area decrease,[5],4.7% (inactive)
same,inhibition of viability,[6],-41.6% (inactive)
same,viability decrease (inhibition),[7],10.4% (inactive)
same,viability decrease (inhibition),[8],18.8% (inactive)
Cc1cccc(Nc2cc(Cl)nc(SCC(=O)O)n2)c1C,nuclear beta-catenin stimulation,[1]; at 10 µM,-0.3% (inactive)
same,nuclear beta-catenin stimulation,"[1]; stimulation, at 2 µM",0.2%
same,insulin secretion stimulation,[2],-0.2% (inactive)
same,GLP1 secretion stimulation,[3],-3.8% (inactive)
same,z-score,[11]; [15],-0.392 (inactive)
same,z-score,[11]; [16],-0.362
CCCCC[C@@H](O)CC[C@H]1[C@@H]2Cc3cccc(OCC(=O)O)c3C[C@@H]2C[C@@H]1O,nuclear beta-catenin stimulation,[1]; at 10 µM,-0.3% (inactive)
same,nuclear beta-catenin stimulation,"[1]; stimulation, at 2 µM",0.2%
same,insulin secretion stimulation,[2],-0.45% (inactive)
same,GLP1 secretion stimulation,[3],8.8% (inactive)
Cc1c(C)c2c(c(C)c1O)CC[C@@](C)(CCC[C@H](C)CCC[C@H](C)CCCC(C)C)O2,parasite load remaining,[12],72.9% (inactive)
same,viability,[12],100%
same,nuclear beta-catenin stimulation,[1]; at 10 µM,0.1% (inactive)
same,nuclear beta-catenin stimulation,"[1]; stimulation, at 2 µM",0.4%
same,insulin secretion stimulation,[2],1% (inactive)
same,GLP1 secretion stimulation,[3],4.7% (inactive)
same,fold change,[13]; [17],0.864 (inactive)
same,fold change,[13]; [18],1.16
same,cell count,[13]; [19],7550
same,cell count,[13]; [20],8740
same,remaining NAD,[9],10 nM (inactive)
O=C(O)CCC(=O)OC[C@@H](NC(=O)C(Cl)Cl)[C@H](O)c1ccc([N+](=O)[O-])cc1,parasite load remaining,[12],75.9% (inactive) and 67.1% (inactive)
same,viability,[12],75.5% and 91.9%
same,nuclear beta-catenin stimulation,[1]; at 10 µM,2.4% (inactive)
same,nuclear beta-catenin stimulation,"[1]; stimulation, at 2 µM",0.4%
same,insulin secretion stimulation,[2],0% (inactive)
same,GLP1 secretion stimulation,[3],4.4% (inactive)
same,fold change,[13]; [17],0.886 (inactive)
same,fold change,[13]; [18],1.1
same,cell count,[13]; [19],11000
same,cell count,[13]; [20],12500
same,remaining NAD,[9],10 nM (inactive)
same,luciferase signal,[10],44 AU (inactive)
CCC1Nc2cc(Cl)c(S(N)(=O)=O)cc2S(=O)(=O)N1 (stereo not drawn),nuclear beta-catenin stimulation,[1]; at 10 µM,-0.1% (inactive)
same,nuclear beta-catenin stimulation,"[1]; stimulation, at 2 µM",-1.8%
same,insulin secretion stimulation,[2],0.25% (inactive)
same,GLP1 secretion stimulation,[3],2% (inactive)
NC1=NCC2c3ccccc3Cc3ccccc3N12 (stereo not drawn),nuclear beta-catenin stimulation,[1]; at 10 µM,-0.3% (inactive)
same,nuclear beta-catenin stimulation,"[1]; stimulation, at 2 µM",-1%
same,insulin secretion stimulation,[2],12.5% (inactive)
same,GLP1 secretion stimulation,[3],4.4% (inactive)
same,fold change,[13]; [17],0.943 (inactive) and 0.763 (inactive)
same,fold change,[13]; [18],0.904 and 1
same,cell count,[13]; [19],9270 and 7910
same,cell count,[13]; [20],9840 and 10400
same,z-score,[11]; [15],-0.3 (inactive)
same,z-score,[11]; [16],-0.211
Cc1cccc(C)c1NC(=O)CC12CCCN1CCC2,nuclear beta-catenin stimulation,[1]; at 10 µM,4.2% (inactive)
same,nuclear beta-catenin stimulation,"[1]; stimulation, at 2 µM",1.3%
same,insulin secretion stimulation,[2],0.3% (inactive)
same,GLP1 secretion stimulation,[3],5% (inactive)
CCCCCCCCCCCCCCCC(=O)OCC=C(C)C=CC=C(C)C=CC1=C(C)CCCC1(C)C,nuclear beta-catenin stimulation,[1]; at 10 µM,-1.5% (inactive)
same,nuclear beta-catenin stimulation,"[1]; stimulation, at 2 µM",-0.3%
same,insulin secretion stimulation,[2],1.2% (inactive)
same,GLP1 secretion stimulation,[3],2.7% (inactive)
CC(=O)N(CC(O)CN(C(C)=O)c1c(I)c(C(=O)NCC(O)CO)c(I)c(C(=O)NCC(O)CO)c1I)c1c(I)c(C(=O)NCC(O)CO)c(I)c(C(=O)NCC(O)CO)c1I (stereo not drawn),parasite load remaining,[12],80.7% (inactive)
same,viability,[12],90.6%
same,nuclear beta-catenin stimulation,[1]; at 10 µM,0.8% (inactive)
same,nuclear beta-catenin stimulation,"[1]; stimulation, at 2 µM",1.9%
same,insulin secretion stimulation,[2],0.95% (inactive)
same,GLP1 secretion stimulation,[3],2% (inactive)
same,red/green cell ratio (normalised),"[14]; actives lie on both sides, counts scaled to control wells, 1 = unselective",1.05 (inactive)
same,normalised cell number,[14]; measured here: epithelial PC-3E GFP cell survival,1
same,normalised cell number,[14]; measured here: mesenchymal TEM4-18 mCherry cell survival,1.05
same,fold change,[13]; [17],0.892 (inactive)
same,fold change,[13]; [18],0.943
same,cell count,[13]; [19],8820
same,cell count,[13]; [20],9890
same,z-score,[11]; [15],0.435 (inactive)
same,z-score,[11]; [16],-0.343
same,remaining NAD,[9],10 nM (inactive)
FC(F)(F)C(F)(F)C(F)(F)C(F)(F)C(F)(F)C(F)(F)C(F)(F)C(F)(F)Br,nuclear beta-catenin stimulation,[1]; at 10 µM,-0.6% (inactive)
same,nuclear beta-catenin stimulation,"[1]; stimulation, at 2 µM",11.4%
same,viability decrease,[4],8.2% (inactive)
same,tube area decrease,[5],-4.5% (inactive)
same,inhibition of viability,[6],12.1% (inactive)
same,viability decrease (inhibition),[7],-4.8% (inactive)
same,viability decrease (inhibition),[8],7.2% (inactive)
CCCCCCOC(=O)c1cccnc1,nuclear beta-catenin stimulation,[1]; at 10 µM,5.7% (inactive)
same,nuclear beta-catenin stimulation,"[1]; stimulation, at 2 µM",1.5%
same,insulin secretion stimulation,[2],-1.25% (inactive)
same,GLP1 secretion stimulation,[3],-0.9% (inactive)
CC(=O)NC(=O)c1ccccc1O,nuclear beta-catenin stimulation,[1]; at 10 µM,4.6% (inactive)
same,nuclear beta-catenin stimulation,"[1]; stimulation, at 2 µM",0.9%
same,insulin secretion stimulation,[2],-0.5% (inactive)
same,GLP1 secretion stimulation,[3],-0.9% (inactive)
CCOC(=O)[C@H](CCc1ccccc1)N[C@@H](C)C(=O)N1C(=O)N(C)C[C@H]1C(=O)O,nuclear beta-catenin stimulation,[1]; at 10 µM,0% (inactive)
same,nuclear beta-catenin stimulation,"[1]; stimulation, at 2 µM",-1.6%
same,insulin secretion stimulation,[2],0% (inactive)
same,GLP1 secretion stimulation,[3],2% (inactive)
CCC=CCC=CCC=CCCCCCCCC(=O)O,nuclear beta-catenin stimulation,[1]; at 10 µM,-0.2% (inactive)
same,nuclear beta-catenin stimulation,"[1]; stimulation, at 2 µM",0%
same,insulin secretion stimulation,[2],2.65% (inactive)
same,GLP1 secretion stimulation,[3],12.4% (inactive)
